# Inconclusive results are not listed. Entries that show only a call come without a potency. Activity calls are given as the source filed them. Unless noted, the call rests on the fitted dose curve; in most records, active means well fitted curve in the direction sought with a large enough effect; inconclusive means small, poorly fitted or top-dose-only effect, or another doubt; inactive means no such curve, though single readings can be large; an effect the other way counts as inactive or inconclusive.
# How the values were obtained:
# [1] = Viability counterscreen for antagonist of constitutive androstane receptor (CAR) against the NCATS DSHEA and TCM libraries (AID 1794837);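 further: compound exposure lasted 24 h before viability reading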
# Outline: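 Cell viability, CellTiter-Fluor, Ex/Em 405/540 nm, 1 h at 37C. HepG2-CYP2B6-hCAR, 2,500 cells/well; cpds + CITCO 48 uM final (antagonist mode), 24 h, 37C/5% CO2.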
# [2] = Viability counterscreen for agonist of constitutive androstane receptor (CAR) against the NCATS DSHEA and TCM libraries (AID 1794838)
# Outline: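 Viability by CellTiter-Fluor fluorescence, 405/540 nm, after 1 h at 37C. HepG2-CYP2B6-hCAR cells were exposed 24 h to test substances in presence of 0.75 uM PK11195 (final).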
# [3] = molecular target: Nuclear receptor subfamily 1 group I member 3 (Homo sapiens) (UniProt Q14994); test: Primary qHTS for agonist of constitutive androstane receptor (CAR) against the NCATS DSHEA and TCM libraries (AID 1794839);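 further: HepG2 cells expressing human CAR with a CYP2B6 reporter plus PK11195 antagonist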
# Nuclear receptor subfamily 1 group I member 3 (Homo sapiens), sequence (Q14994 whole entry, looked up): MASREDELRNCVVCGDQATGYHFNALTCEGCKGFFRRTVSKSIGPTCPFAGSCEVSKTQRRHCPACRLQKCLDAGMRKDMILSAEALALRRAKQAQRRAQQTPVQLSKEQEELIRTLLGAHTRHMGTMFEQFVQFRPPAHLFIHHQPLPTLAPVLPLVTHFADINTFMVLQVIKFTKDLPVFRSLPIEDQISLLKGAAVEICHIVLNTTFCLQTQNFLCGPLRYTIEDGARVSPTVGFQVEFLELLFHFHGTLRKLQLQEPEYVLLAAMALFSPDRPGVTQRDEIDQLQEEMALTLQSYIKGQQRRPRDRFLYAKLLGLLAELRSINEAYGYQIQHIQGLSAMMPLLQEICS
# Outline: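 Luminescence from ONE-Glo luciferase was the agonist read-out in HepG2-CYP2B6-hCAR cells exposed 24 h to test substances. Wells also held the CAR antagonist PK11195 at 0.75 µM final. Viability was by CellTiter-Fluor fluorescence.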
# [4] = HepG2 viability counterscreen (readout 2: ATP content) against the NCATS DSHEA and TCM libraries (AID 1794840)
# Outline: (§1)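 1,000 HepG2 cells/well, 4 h attach; compounds ~24 h, 37C/5% CO2. Readout 1: GF-AFC 25 uM final, 30 min, fluorescence 380/510 nm. Readout 2: CellTiter-Glo, 30 min RT, luminescence.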
# [5] = HepG2 viability counterscreen (readout 1: protease activity) against the NCATS DSHEA and TCM libraries (AID 1794841);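 further: cells exposed to compounds for about 24 h before the protease read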
# Outline: as §1
# [6] = Quantitative High-Throughput drug screen in 47 multiple myeloma cell lines against the NCATS MIPE library collection: Delta47_JCRB cell viability assay (AID 1918925; further: nearly all actives have a fitted effect of over 45% in size; further: potency means the concentration at half of the fitted maximal effect)
# Outline: (§2)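 We plated 500 myeloma cells per well, pinned in MIPE 4.0 compounds, and incubated for 48 hours at 37C. ATP was then quantified with CellTiter-Glo, with DMSO and media-only wells defining 100% and 0%.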
# [7] = Quantitative High-Throughput drug screen in 47 multiple myeloma cell lines against the NCATS MIPE library collection: EJM_DSMZ cell viability assay (AID 1918926; further: nearly all actives have a fitted effect of over 30% in size; further: potency means the concentration at half of the fitted maximal effect)
# Outline: as §2
# [8] = Quantitative High-Throughput drug screen in 47 multiple myeloma cell lines against the NCATS MIPE library collection: ARP1_JJKsccF8 cell viability assay (AID 1918928; further: nearly all actives have a fitted effect of over 40% in size; further: potency means the concentration at half of the fitted maximal effect)
# Outline: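 Myeloma cells at 500 per well in 1536-well format treated with MIPE 4.0 library by pin transfer for 48 h at 37C, 5% CO2. Viability from ATP luminescence (CellTiter-Glo), normalized to DMSO (100%) and media-only (0%) wells.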
# [9] = Quantitative High-Throughput drug screen in 47 multiple myeloma cell lines against the NCATS MIPE library collection: ARD_JJKsccE7 cell viability assay (AID 1918929; further: potency means the concentration at half of the fitted maximal effect)
# Outline: as §2
# [10] = Quantitative High-Throughput drug screen in 47 multiple myeloma cell lines against the NCATS MIPE library collection: Karpas620_DSMZ cell viability assay (AID 1918959); further: nearly all actives have a fitted effect of over 30% in size; further: potency means the concentration at half of the fitted maximal effect
# Outline: (§3)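 Viability readout: CellTiter-Glo luminescence following 5 min room-temperature incubation with reagent. Prior exposure: 48 h, 37C, humidified 5% CO2, 500 cells per well.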
# [11] = NCATS anti-infectives library activity on the primary C. elegans qHTS viability assay (AID 1745855; calls by dose curve; further: potency means the concentration at half of the fitted maximal effect)
# Outline: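 Viability read-out is GFP fluorescence of PE254-GFP-FLuc C. elegans, measured by laser cytometry (488 nm) at day 0, 3 and 7. Ten L1 worms per well were incubated 7 days at 21 °C with compounds and bacterial capsules in S medium.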
# [12] = molecular target: Phospholipid hydroperoxide glutathione peroxidase GPX4 (Homo sapiens) (UniProt P36969); test: Primary qHTS Assay for Inhibitors of Recombinant Selenoprotein Glutathione Peroxidase 4 (GPX4) (AID 1845192); further: nearly all actives have a fitted effect of over 65% in size; further: potency means the concentration at half of the fitted maximal effect
# Phospholipid hydroperoxide glutathione peroxidase GPX4 (Homo sapiens), sequence (P36969 whole entry, looked up): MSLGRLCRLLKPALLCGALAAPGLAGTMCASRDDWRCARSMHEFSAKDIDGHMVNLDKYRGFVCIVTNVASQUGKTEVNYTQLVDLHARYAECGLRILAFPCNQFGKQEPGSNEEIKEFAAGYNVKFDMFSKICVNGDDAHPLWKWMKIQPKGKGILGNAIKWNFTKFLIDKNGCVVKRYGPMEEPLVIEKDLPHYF
# Outline: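 GR-coupled readout: 100 nM GR, 1 mM GSH, 0.5 mM NADPH; NADPH fluorescence (ex 340/em 450 nm) read at t=0 and after 15 min RT. GPX4 200 nM, preincubated 30 min with compound; substrate 0.5 mM CHP.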
# [13] = Quantitative High-Throughput drug screen in 47 multiple myeloma cell lines against the NCATS MIPE library collection: AMO1_DSMZ cell viability assay (AID 1918927; further: nearly all actives have a fitted effect of over 30% in size; further: potency means the concentration at half of the fitted maximal effect)
# Outline: as §2
# [14] = molecular target: Metallo-beta-lactamase type 2 (Klebsiella pneumoniae) (UniProt C7C422); test: qHTS to identify inhibitors of the New Delhi Metallo-beta-lactamase (NDM): assay validation screen against the NCATS LOPAC Collection (AID 1794843);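 further: nitrocefin turnover by NDM-1 measured as 485 nm absorbance at plateau; series mostly up to about 38 µM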
# Metallo-beta-lactamase type 2 (Klebsiella pneumoniae), sequence (C7C422 whole entry, looked up): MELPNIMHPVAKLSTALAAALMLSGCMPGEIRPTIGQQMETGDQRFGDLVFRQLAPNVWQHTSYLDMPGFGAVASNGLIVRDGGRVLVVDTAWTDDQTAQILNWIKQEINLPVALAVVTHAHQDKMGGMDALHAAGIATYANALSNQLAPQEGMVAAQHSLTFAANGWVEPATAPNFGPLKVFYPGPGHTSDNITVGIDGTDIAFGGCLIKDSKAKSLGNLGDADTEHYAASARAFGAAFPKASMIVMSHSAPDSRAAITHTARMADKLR
# Outline: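 NDM-1 at 2 nM final in 50 mM HEPES pH 7.0, 1 uM ZnSO4, 0.01% Tween20, preincubated with LOPAC compounds pinned in DMSO; 50 uM nitrocefin (stock) added. Hydrolysis read as absorbance at 485 nm in the plateau phase.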
# [15] = molecular target: Glutathione peroxidase 1 (Homo sapiens) (UniProt P07203); test: Primary qHTS Assay for Inhibitors of Recombinant Selenoprotein Glutathione Peroxidase 1 (GPX1) (AID 1845191); further: nearly all actives have a fitted effect of over 65% in size
# Glutathione peroxidase 1 (Homo sapiens), sequence (P07203 whole entry, looked up): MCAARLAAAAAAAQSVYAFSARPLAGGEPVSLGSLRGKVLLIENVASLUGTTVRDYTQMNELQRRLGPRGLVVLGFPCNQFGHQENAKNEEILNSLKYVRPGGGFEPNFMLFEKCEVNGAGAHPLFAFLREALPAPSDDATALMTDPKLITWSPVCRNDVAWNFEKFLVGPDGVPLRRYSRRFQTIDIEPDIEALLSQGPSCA
# Outline: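 Recombinant GPX1 (10 nM final) was preincubated with compound for 30 min at room temperature, then reacted with 1 mM GSH, 0.5 mM CHP, 0.5 mM NADPH and 100 nM glutathione reductase; NADPH fluorescence (340/450 nm) was read at 0 and 15 min.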
# [16] = molecular target: Luciferin 4-monooxygenase (Photinus pyralis) (UniProt P08659); test: Primary firefly luciferase (FLuc) qHTS assay for identification of artifact compounds. (AID 1845220); further: nearly all actives have a fitted effect of over 60% in size; further: potency means the concentration at half of the fitted maximal effect
# Outline: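 In this counter-screen for luciferase artifacts, test compounds met substrate (10 uM each luciferin and ATP) before 10 nM enzyme started the reaction. Light output was measured 5 min later.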
# [17] = Primary fluorescence-based thiol-reactive (MSTI) qHTS assay for identification of artifact compounds. (AID 1845221); further: nearly all actives have a fitted effect of over 65% in size; further: potency means the concentration at half of the fitted maximal effect
# Outline: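 In PBS pH 7.4 with 2% DMSO, each compound met 4 uM MSTI for one hour at ambient temperature, shielded from light, before fluorescence detection.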
# [18] = test system: Nanoluciferase (engineered Oplophorus gracilirostris luciferase); test: Primary Nanoluciferase (NLuc) qHTS assay for identification of artifact compounds. (AID 1845222); further: potency means the concentration at half of the fitted maximal effect
# Outline: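 Using secreted nanoluciferase in S16 culture medium (0.22 um filtered, 1:55 dilution), compounds were preincubated 15 min at RT. Signal was generated with Nano-Glo reagent (1:100) over 5 min.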
# [19] = Primary redox qHTS assay for identification of artifact compounds. (AID 1845223)
# Outline: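 Amplex Red (25 uM) and HRP (250 mU/mL) in HBSS, with compounds for 15 min, then 250 uM DTT for 30 min, room temperature, dark. Fluorescence 525/598 nm read; normalized to DMSO and 10 uM DA3003; Hill fit.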
# [20] = Quantitative High-Throughput drug screen in 47 multiple myeloma cell lines against the NCATS MIPE library collection: FR4_PLB cell viability assay (AID 1918924; further: nearly all actives have a fitted effect of over 35% in size; further: potency means the concentration at half of the fitted maximal effect)
# Outline: as §3
smiles,measurement,setting,value
COc1cc(O)c2c(c1)C(=O)c1cc(C)cc(O)c1C2=O,outcome,[1],inactive
same,outcome,[2],inactive
same,Potency,[3],inactive
same,outcome,[4],inactive
same,outcome,[5],inactive
same,Potency,[6],inactive
same,Potency,[7],inactive
same,Potency,[8],inactive
same,Potency,[9],inactive
same,Potency,[10],inactive
COc1ccc(-c2nc(N3CCOCC3)c3sc(CN(C)c4ncc(C(=O)NO)cn4)cc3n2)cn1,Potency,[11],14.5 µM (active)
same,Potency,[12],inactive
same,Potency,[7],0.0042 µM (active)
same,Potency,[13],0.001 µM (active)
same,Potency,[8],inactive
same,Potency,[10],0.001 µM (active)
CCCCC1C(=O)N(c2ccccc2)N(c2ccccc2)C1=O,Potency,[14],inactive
same,Potency,[15],inactive
same,Potency,[12],inactive
COC(=O)[C@@H]1[C@H]2C[C@H]3c4[nH]c5ccccc5c4CCN3C[C@@H]2CC[C@@H]1O,Potency,[14],inactive
same,Potency,[15],inactive
same,Potency,[12],inactive
same,Potency,[16],inactive
same,Potency,[17],inactive
same,Potency,[18],inactive
same,outcome,[19],inactive
COc1ccc(-c2coc3cc(O)ccc3c2=O)cc1,outcome,[4],inactive
same,outcome,[5],inactive
same,Potency,[7],inactive
same,Potency,[8],inactive
same,Potency,[9],inactive
same,Potency,[10],inactive
CC(C)=CC[C@@H](O)C1=CC(=O)c2c(O)ccc(O)c2C1=O,Potency,[11],16.3 µM (active)
same,Potency,[12],16.1 µM (active)
same,Potency,[20],0.662 µM (active)
same,Potency,[6],8.33 µM (active)
same,Potency,[7],0.418 µM (active)
same,Potency,[13],4.18 µM (active)
same,Potency,[8],1.32 µM (active)
same,Potency,[10],9.35 µM (active)
CC(C)(C)c1ccc(C(O)CCCN2CCC(C(O)(c3ccccc3)c3ccccc3)CC2)cc1 (configuration not stated),Potency,[14],inactive
same,Potency,[15],inactive
same,Potency,[12],inactive
CN(C[C@@H]1COCCO1)S(=O)(=O)Nc1ccc2ccc3ncc(-c4cnn(C)c4)cc3c(=O)c2c1,Potency,[15],inactive
same,Potency,[12],inactive
same,Potency,[16],inactive
same,Potency,[17],inactive
same,Potency,[18],inactive
same,outcome,[19],inactive
same,Potency,[20],13.2 µM (active)
same,Potency,[7],2.96 µM (active)
O=C(O)c1ccccc1C(=O)Nc1ccc(-c2ccccc2)cc1,Potency,[15],inactive
same,Potency,[12],inactive
same,Potency,[16],23.9 µM (active)
same,Potency,[18],23.9 µM (active)
same,outcome,[19],inactive
same,Potency,[20],inactive
same,Potency,[13],inactive
same,Potency,[8],inactive
same,Potency,[9],inactive
same,Potency,[10],inactive
O=C(O)CCc1nc(-c2ccccc2)c(-c2ccccc2)o1,Potency,[14],inactive
same,Potency,[16],inactive
same,Potency,[17],inactive
same,outcome,[19],inactive
COc1cc(N2CCC(N3CCN(C)CC3)CC2)ccc1Nc1ncnc(Nc2ccccc2S(=O)(=O)C(C)C)n1,Potency,[15],inactive
same,Potency,[12],inactive
same,Potency,[16],inactive
same,Potency,[18],inactive
Cc1ccc(/C=N/NC(=O)c2ccccc2Oc2ccccc2)o1,Potency,[15],inactive
same,Potency,[12],inactive
COc1ccc(Cc2ccc(NC(N)=O)cc2)cc1-c1cccc(Cl)c1,Potency,[15],inactive
same,Potency,[12],inactive
same,Potency,[16],inactive
same,Potency,[17],inactive
same,Potency,[18],inactive
same,outcome,[19],inactive
same,Potency,[20],inactive
same,Potency,[7],inactive
same,Potency,[8],inactive
COc1cc(N2CCC(N3CCN(C)CC3)CC2)ccc1Nc1ncc(Cl)c(Nc2ccccc2S(=O)(=O)C(C)C)n1,Potency,[15],inactive
same,Potency,[12],inactive
same,Potency,[16],inactive
same,Potency,[18],inactive
same,Potency,[6],inactive
COCCOc1nc(-c2ccc(Cl)c(Cl)c2)n(-c2ccc(NC(=O)CCl)cc2)n1,Potency,[15],inactive
same,Potency,[12],inactive
same,Potency,[16],inactive
same,Potency,[17],inactive
same,Potency,[18],inactive
same,outcome,[19],inactive
same,Potency,[6],9.35 µM (active)
same,Potency,[13],16.6 µM (active)
same,Potency,[8],23.5 µM (active)
same,Potency,[9],16.6 µM (active)
same,Potency,[10],16.6 µM (active)
O=C(NCc1ccccc1)c1csc(Nc2ccncn2)n1,Potency,[15],inactive
same,Potency,[12],inactive
same,Potency,[16],inactive
same,Potency,[17],inactive
same,Potency,[18],inactive
same,outcome,[19],inactive
same,Potency,[20],14.8 µM (active)
same,Potency,[6],14.8 µM (active)
same,Potency,[7],18.7 µM (active)
same,Potency,[13],9.35 µM (active)
same,Potency,[8],23.5 µM (active)
same,Potency,[9],10.5 µM (active)
same,Potency,[10],6.62 µM (active)
COc1cc(Nc2ncc(F)c(Nc3ccc4c(n3)NC(=O)C(C)(C)O4)n2)cc(OC)c1OC,Potency,[15],inactive
same,Potency,[12],inactive
same,Potency,[16],inactive
same,Potency,[18],inactive
same,outcome,[19],inactive
same,Potency,[20],20.9 µM (active)
same,Potency,[6],1.18 µM (active)
same,Potency,[13],inactive
same,Potency,[8],5.9 µM (active)
same,Potency,[10],inactive
CC(C)(C)c1cc(C(=O)O)c(NC(=O)Nc2ccc3[nH]ncc3c2)s1,Potency,[15],inactive
same,Potency,[12],inactive
same,Potency,[16],16.9 µM (active)
same,Potency,[17],1.06 µM (active)
same,Potency,[18],inactive
same,outcome,[19],inactive
same,Potency,[20],inactive
same,Potency,[7],inactive
same,Potency,[13],inactive
same,Potency,[8],inactive
same,Potency,[10],inactive
CC(C)NCC(O)COc1cccc2[nH]ccc12 (configuration not stated),Potency,[14],inactive
same,Potency,[16],inactive
same,Potency,[17],inactive
same,Potency,[18],inactive
same,outcome,[19],inactive
CCn1c(C(=O)N(C2CC2)C2CC2)cc2c3c(ncn3C)c(Nc3cc(C)n(C)n3)nc21,Potency,[15],inactive
same,Potency,[12],inactive
same,Potency,[16],inactive
same,Potency,[18],inactive
same,outcome,[19],inactive
same,Potency,[13],inactive
same,Potency,[10],inactive
CC(C)C(=O)Nc1ncc(-c2cc(C(F)F)nn2-c2c(Cl)cccc2Cl)s1,Potency,[15],inactive
same,Potency,[12],inactive
same,Potency,[16],inactive
same,Potency,[17],inactive
same,Potency,[18],inactive
same,outcome,[19],inactive
same,Potency,[6],26.4 µM (active)
same,Potency,[13],8.33 µM (active)
same,Potency,[9],20.9 µM (active)
OC[C@@H](O)[C@H](O)[C@H](O)[C@@H](O)CO,Potency,[15],inactive
CN1CCN(CCOc2cc(OC3CCOCC3)c3c(Nc4c(Cl)ccc5c4OCO5)ncnc3c2)CC1,Potency,[15],inactive
same,Potency,[12],inactive
same,Potency,[16],inactive
same,Potency,[17],inactive
same,Potency,[18],inactive
same,Potency,[20],18.7 µM (active)
same,Potency,[6],23.5 µM (active)
same,Potency,[13],18.7 µM (active)
same,Potency,[9],18.7 µM (active)
same,Potency,[10],18.7 µM (active)

# Reference: PubChem BioAssay (NCATS)
